# ATXN viability: cell viability loss in ATXN counter-screen; S2 cells (HEK-293 line with an ATXN2-luciferase reporter) viability, CellTiter-Fluor protease fluorescence, 24 h; 400,000 tested, 0.49% active; Potency, µM (top dose mostly 56.7 µM), most hits filed as cytotoxic; AID 651635; also: nearly all actives have a fitted effect of over 40% in size
# HepG2 tox-1: HepG2 cytotoxicity, counter-screen for TGF-b inhibitors | HepG2 CAGA-GFP viability, ATP luminescence, 18 h | Potency, µM (series often up to 46.1 µM), for the others: at the highest dose activity change, negative = cytotoxicity, hits mostly cytotoxic | 410,000 tested, 0.76% active | AID 588856
#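 HepG2 CAGA-GFP cells (1000/well, DMEM with 1% FBS) received compound, then TGF-beta at 500 pg/mL final, and were incubated 18 hours at 37 degrees C. Viability was read by CellTiter-Glo luminescence. Media-only wells were set as complete cell-killing and DMSO as no toxicity.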
# ATXN2 expr inh: ATXN2 expression inhibition | HEK-293 ATXN2-luciferase reporter, luminescence, 24 h | Potency, µM (series often up to 57 µM), without a hit: top-dose activity change, negative = inhibition, usual class: inhibitors | 360,000 tested, 0.72% active; also: % is scaled to controls: 0 for no effect and ±100 for the full control effect; nearly all actives have a fitted effect of over 55% in size
#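 ATXN2-luciferase reporter cells (luciferase flanked by upstream and downstream ATXN2 gene portions) were treated 24 h at 37 °C with compounds at up to 57 uM. SteadyGlo luminescence gave expression; GF-AFC fluorescence gave viability.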
# TGFb inhibitor: inhibitors of TGF-b signaling; Potency, µM (titrated, usually from 46.1 µM), without a hit: at the top dose activity, negative = inhibition, hits mostly inhibitors; HepG2 CAGA-GFP TGF-b/SMAD3 reporter, GFP fluorescence, 18 h; TGF-beta stimulated, 500 pg/mL final; 410,000 tested, 1.2% active; also: % is scaled to controls: 0 for no effect and ±100 for the full control effect; nearly all actives have a fitted effect of over 65% in size
#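 Inhibition of TGF-beta-driven CAGA-GFP reporter expression in HEPG2 cells is measured by cellular GFP fluorescence after 18 h stimulation with 500 pg/mL recombinant TGF-beta in 1% FBS medium at 37 degrees C.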
# Apoferritin bind: binds horse apoferritin like a general anesthetic; apoferritin/1-aminoanthracene competitive binding, fluorescence; Potency, µM (series often up to 77.5 µM), without a hit: at the highest dose activity change, negative = displacement, most hits filed as inhibitors; 350,000 tested, 0.074% active; also: % is scaled to controls: 0 for no effect and ±100 for the full control effect; nearly all actives have a fitted effect of over 20% in size
# Target sequence (P02791 2-175 limits assumed): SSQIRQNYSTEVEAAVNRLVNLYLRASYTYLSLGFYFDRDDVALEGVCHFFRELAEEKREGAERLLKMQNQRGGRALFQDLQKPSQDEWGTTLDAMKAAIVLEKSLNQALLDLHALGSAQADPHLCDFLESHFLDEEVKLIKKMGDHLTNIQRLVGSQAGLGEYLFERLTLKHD
#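 Apoferritin-based anesthetic binding model; compound displacement of fluorescent 1-AMA measured as endpoint fluorescence after 10 minutes at room temperature, scaled to free-ligand and complex controls.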
# TGFb confirm: confirmation of TGF-b signaling inhibitors in HepG2 reporter cells. AID 720534. HepG2 CAGA-GFP TGF-b reporter, GFP fluorescence, 18 h; cells stimulated with TGF-beta, 500 pg/mL. 1,600 tested, 63% active. shares compounds with TGFb inhibitor. Potency, µM (top dose mostly 46.1 µM), without a hit: top-dose activity, negative = inhibition, hits mostly inhibitors; also: % is scaled to controls: 0 for no effect and ±100 for the full control effect; nearly all actives have a fitted effect of over 65% in size
# HepG2 tox-2: HepG2 cytotoxicity, TGF-b inhibitor counterscreen; shares compounds with TGFb inhibitor; HepG2 CAGA-GFP viability, ATP luminescence, 18 h; cells stimulated with TGF-beta, 500 pg/mL; Potency, µM (series often up to 46.1 µM), without a hit: top-dose activity, negative = cytotoxicity, most hits filed as inhibitors; 1,600 tested, 27% active; also: % is scaled to controls: 0 for no effect and ±100 for the full control effect; nearly all actives have a fitted effect of over 70% in size
# TGFb CCL64 inh: blocks TGF-b signaling in CCL64 reporter cells | 1,600 tested, 41% active | shares compounds with TGFb inhibitor | Potency, µM (highest dose often 46.1 µM), for the others: at the highest dose activity, negative = inhibition, most hits filed as inhibitors | CCL64 CAGA-GFP reporter, TGF-b stimulated, GFP fluorescence, 18 h; also: nearly all actives have a fitted effect of over 65% in size
# COP TGFb inh: blocks TGF-b signaling in HepG2 COP reporter. shares compounds with TGFb inhibitor. HepG2 COP-GFP TGF-b reporter, GFP fluorescence, 18 h; cells stimulated by added recombinant TGF-beta. Potency, µM (series often up to 46.1 µM), without a hit: at the top dose activity, negative = inhibition, most hits filed as inhibitors. 1,600 tested, 3% active; also: nearly all actives have a fitted effect of over 70% in size
# An asterisk follows results filed as active; i = inactive; ? = inconclusive; · = no result given; [ ] = remark or other dose. An excerpt weighted towards active compounds, which were near 2.4% of everything screened. Calls follow the shape of the dose curve; as a rule, active = well fitted curve in the direction sought with a large enough effect; inconclusive = small, poorly fitted or top-dose-only effect, or another doubt; inactive = no such curve, though single readings can be large; an effect the other way counts as inactive or inconclusive. Potency is read from the fitted curve at half-maximal effect.
SMILES,ATXN viability,HepG2 tox-1,ATXN2 expr inh,TGFb inhibitor,Apoferritin bind,TGFb confirm,HepG2 tox-2,TGFb CCL64 inh,COP TGFb inh
CCO[C@@H]1OC(C(=O)NCc2ccccc2)=C[C@H](c2ccc(Br)cc2)[C@H]1CCCO,?,-3%,?,?,-1%,?,-12%,?,7%
Cc1ccc(C(=O)Nc2cccc3[nH]c(C(F)(F)F)nc23)cc1,i,-16%,-36%,11µM*,-1%,15µM*,?,?,54%
CON(C)C(=O)c1nnc2c(n1)[nH]c1ccccc12,·,·,·,·,-5%[15.3 µM],·,·,·,·
O=C1C=CC2(C=C1)O[C@H](Cc1ccccc1)[C@@H](Cc1ccccc1)O2,3µM*,-120%,?,4.5µM*,·,3.3µM*,6.5µM*,1µM*,?
CCOc1nc(N=C(N)N)nc2c(C)cccc12,?,-22%,?,7.9µM*,-3%,16µM*,?,7%,27%
CCOC(=O)c1sc(NC(=O)CSc2n[nH]c(-c3ccncc3)n2)c(C#N)c1C,i,-41%,-10%,?,-10%,·,·,·,·
COc1ccc(N(Cc2cccs2)C(=O)Nc2cccc(Cl)c2)cc1,·,-20%,·,?,-1%,·,·,·,·
S=C(Nc1ccccc1)Nc1nc2ccccc2n1CCOc1ccccc1,i,-45%,?,5%,-2%,·,·,·,·
COc1ccc(CNC(=O)Nc2nc(C(N)Cc3ccc(F)cc3)cs2)cc1 (stereo not given),?,-96%,?,?,·,·,·,·,·
CC/C=C(\C(=O)N[C@@H]1C(=O)N2C(C(=O)OCOC(=O)C(C)(C)C)=C(COC(N)=O)CS[C@H]12)c1csc(N)n1,i,·,-1%,·,·,·,·,·,·
Cc1ccc(N2CCN(C(=O)c3cc(C(=O)c4ccccc4C)c[nH]3)CC2)c(C)c1,?,-29%,-30%,18µM*,-16%,6.5µM*,-26%,?,34%
CC(C)(C)n1ncc2c(=O)n(Cc3cc(F)ccc3Cl)cnc21,·,-1%,·,-3%,·,·,·,·,·
O=C(CSc1ccc(C(F)(F)F)cc1[N+](=O)[O-])Nc1ccc2ccccc2c1,?,1%,?,-1%,-3%,·,·,·,·
COC(=O)C1CCN(Cc2ccc3c(c2)CN(C(=O)c2ccc4nc(C)c(C)nc4c2)CCO3)CC1,i,·,·,·,·,·,·,·,·
Clc1ccc2c(NCc3ccccn3)ccnc2c1,i,-30%,-29%,13µM*,-1%,2.1µM*,-26%,8.2µM*,-1%
COc1ccc(Nc2nnc(-c3ccc(C)cc3)c3ccccc23)cc1C(=O)N1CCCCC1,?,-21%,?,16µM*,40%,-88%,?,?,45%
Cc1nn(-c2ccccn2)c2c1C(c1c(F)cccc1Cl)C1=C(N2)c2ccccc2C1=O (stereo not given),·,·,·,·,0%,·,·,·,·
COCCNC(=O)C[C@H]1C[C@H]2c3cc(NS(=O)(=O)c4ccc(F)cc4)ccc3O[C@H]2[C@H](CO)O1,i,10%,7%,1%,·,·,·,·,·

# High-throughput results deposited in PubChem by National Center for Advancing Translational Sciences (NCATS).
